Only some compounds are listed: those with a hit (about 10% of all), similar ones and a draw of the others.
GLS inh: blocks human kidney-isoform glutaminase activity. O94925. GLS enzymatic activity, qHTS titration. Potency, µM (highest dose often 45.5 µM), inactives show at the highest dose activity change, negative = inhibition, usual class: inhibitors. 410,000 compounds, 0.21% hits; also: % is scaled to controls: 0 for no effect and ±100 for the full control effect
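Compounds were pin-transferred onto hKGA, after which L-glutamine (1 mM solution) and a detection mix of glutamate oxidase, HRP and Amplex Red were added. Initial and 30 min RT fluorescence reads were collected.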
G9a block: inhibitors of human histone lysine methyltransferase G9a | G9a H3K9 monomethylation, AlphaScreen, 2 h | Potency, µM (series often up to 102 µM), for the others: at the highest dose activity, negative = inhibition, actives largely listed as inhibitors | 350,000 compounds, 8.8% hits | AID 504332; also: % is scaled to controls: 0 for no effect and ±100 for the full control effect; nearly all actives have a fitted effect of over 75% in size
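Methyltransferase reactions run at room temperature for 2 h (20 nM enzyme, 500 nM biotin-H3K9 peptide, 20 uM SAM) after a 15 min compound preincubation; product detected by AlphaScreen beads and anti-H3K9me1 antibody.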
JMJD2A Tudor inh: blocks the human JMJD2A Tudor domain; O75164; AlphaScreen JMJD2A-Tudor / H3K4me3 peptide binding; Potency, µM (highest dose often 114 µM), for the others: at the highest dose activity change, negative = inhibition, usual class: inhibitors; 390,000 compounds, 4.4% hits; also: % is scaled to controls: 0 for no effect and ±100 for the full control effect; nearly all actives have a fitted effect of over 50% in size
Target sequence (O75164 whole entry, looked up, the tested form may be a part): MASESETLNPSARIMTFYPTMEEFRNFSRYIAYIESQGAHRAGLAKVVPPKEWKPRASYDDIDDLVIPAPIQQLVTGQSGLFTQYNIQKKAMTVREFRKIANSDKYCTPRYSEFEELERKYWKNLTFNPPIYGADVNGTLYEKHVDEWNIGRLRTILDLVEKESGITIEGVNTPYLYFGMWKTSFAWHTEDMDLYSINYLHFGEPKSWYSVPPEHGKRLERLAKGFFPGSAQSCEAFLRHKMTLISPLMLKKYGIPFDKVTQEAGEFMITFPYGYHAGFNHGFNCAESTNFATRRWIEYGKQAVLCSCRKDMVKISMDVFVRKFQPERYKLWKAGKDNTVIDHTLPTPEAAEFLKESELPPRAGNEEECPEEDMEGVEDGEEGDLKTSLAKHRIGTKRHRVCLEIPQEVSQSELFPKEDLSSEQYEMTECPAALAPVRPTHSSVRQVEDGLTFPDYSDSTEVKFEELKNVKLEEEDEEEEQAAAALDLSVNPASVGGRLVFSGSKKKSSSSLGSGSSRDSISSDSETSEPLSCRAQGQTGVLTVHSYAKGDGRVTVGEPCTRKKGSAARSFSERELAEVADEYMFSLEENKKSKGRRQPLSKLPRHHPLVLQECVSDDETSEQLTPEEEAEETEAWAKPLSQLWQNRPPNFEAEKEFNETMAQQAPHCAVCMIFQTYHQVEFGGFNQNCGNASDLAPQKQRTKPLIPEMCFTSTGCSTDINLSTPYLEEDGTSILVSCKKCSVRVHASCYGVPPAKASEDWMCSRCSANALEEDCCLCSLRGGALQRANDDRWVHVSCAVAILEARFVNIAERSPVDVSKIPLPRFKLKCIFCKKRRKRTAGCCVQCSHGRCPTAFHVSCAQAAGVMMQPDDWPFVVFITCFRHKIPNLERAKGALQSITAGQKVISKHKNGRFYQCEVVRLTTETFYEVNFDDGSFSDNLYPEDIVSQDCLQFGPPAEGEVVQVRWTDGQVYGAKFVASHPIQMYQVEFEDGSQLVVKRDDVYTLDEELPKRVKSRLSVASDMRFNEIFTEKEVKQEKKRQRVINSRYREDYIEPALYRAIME
BAZ2B inh: BAZ2B (human) inhibition; 360,000 compounds, 4.4% hits; AlphaScreen BAZ2B-H3K14Ac peptide displacement; Q9UIF8; Potency, µM (series often up to 114 µM), without a hit: at the highest dose activity change, negative = inhibition, usual class: inhibitors; also: % is scaled to controls: 0 for no effect and ±100 for the full control effect; nearly all actives have a fitted effect of over 60% in size
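BAZ2B 50 nM plus b-H3(5-23)K14Ac 50 nM, PBS pH 7.4/0.01% Tween-20, 30 min RT; compound added (max 110 uM), 30 min RT; streptavidin donor/Ni-chelate acceptor beads 10 ug/mL final, 20 min dark; AlphaScreen read.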
HP1b binding inh: blocks HP1-beta chromodomain binding to methylated histone tails; AID 540317; 390,000 compounds, 0.56% hits; Potency, µM (top dose mostly 114 µM), for inactives: at the highest dose activity change, negative = inhibition, actives largely listed as inhibitors; P83916; AlphaScreen HP1-beta / biotin-H3K9me3 peptide binding; also: nearly all actives have a fitted effect of over 70% in size
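Compound inhibition of the preformed complex between 50 nM HP1-beta and 50 nM biotinylated H3K9me3 peptide was read by AlphaScreen. Buffer was PBS pH 7.4 with 0.01% Tween-20. Incubations ran 30 min at room temperature, with 10 ug/mL donor/acceptor beads.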
* hit, by the source's call; ? = inconclusive; . = not tested or not shown; [ ] = another dose, or the depositor's remark. Calls follow the shape of the dose curve; as a rule, active = well fitted curve in the direction sought with a large enough effect; inconclusive = small, poorly fitted or top-dose-only effect, or another doubt; inactive = no such curve, though single readings can be large; an effect the other way counts as inactive or inconclusive. Potency is read from the fitted curve at half-maximal effect.

SMILES | GLS inh | G9a block | JMJD2A Tudor inh | BAZ2B inh | HP1b binding inh
CCC1CN(C(=O)N2CCC(C(=O)NCc3ccccc3C)CC2)c2ccccc2O1 (stereo not given) | -14% | 41% | ? | -23% | 28%
COc1ccc(S(=O)(=O)N2CCCCCC2)cc1C(=O)Nc1ccc(C(=O)N(C)C)cc1 | -3% | -30% | -12% | -7% | 21%
COc1ccc(C(=O)CC(=O)C(=O)Nc2cccc(F)c2)cc1 | 2% | -8% | -26% | 4% | 17%
O=C(O)C1Cc2ccccc2CN1C(=O)COc1ccc(Cl)cc1Cl (stereo not given) | -7% | 25µM* | -17% | -31% | 12%
CC(=O)c1ccc(NC(=O)c2ccccc2Sc2ncnc3sc(C)c(C)c23)cc1 | 6% | 32µM* | -21% | -36% | 20%
Cc1cccc(C)c1-n1c(C)cc(/C=N/NC(=O)CSc2ncccn2)c1C | 6% | 17%[59 µM] | 50µM* | 45µM* | ?
c1ccc2c(c1)nc(N1CCOCC1)c1nncn12 | 4% | -10% | 3% | 9% | 27%
CCOc1ccc(C(=S)N2CCCC2)c(OCC)c1 | 19% | 10µM* | -23% | -20% | -21%
O=C1CSC(=Nc2ccccc2)N1Cc1ccccc1 | -1% | 83% | 41% | . | 80%
O=C(N/N=C/c1cc([N+](=O)[O-])ccc1O)C12CC3CC(CC(C3)C1)C2 | -4% | -6% | -26% | -23% | 20%
CC(=O)c1cc(-c2ccc(F)cc2)n(CCC(=O)Nc2nc3ccc(C)cc3s2)c1C | -10% | -31%[59 µM] | -7% | 0% | 49%
O=C1Nc2ccccc2C1Cc1ccc(OC(F)(F)F)cc1 (stereo not given) | -3% | 1% | -11% | 3% | 39%
Cc1cc(NC(=O)NCc2ccc3c(c2)CCN3C(=O)c2ccccc2)ccc1Br | 3% | 19%[59 µM] | -14% | 6% | 8%[57 µM]
CCCn1c(SCc2nc(-c3cc(OC)ccc3OC)no2)nnc1-c1ccc(Cl)cc1 | -1% | 9%[59 µM] | -27% | -25% | 20%
CS(=O)(=O)c1ccc(Cl)c(NC(=O)C2CC(=O)N(c3ccc4c(c3)OCCO4)C2)c1 (stereo not given) | 9% | 21% | -10% | -14% | 27%
COc1ccc(C2=CSC3=NNC4(CCCCC4)NN23)cc1 | -12% | 40µM* | -34% | ? | ?
CC(=O)N1CCN(c2cc3c(cc2F)c(=O)c(C(=O)O)cn3C2CC2)CC1 | -8% | 50µM* | -8% | -39% | 29%
COc1ccc(C(=O)CN2C3=NCCCN3c3ccccc32)cc1OC | 5% | 45µM* | -12% | -6% | 10%
CC(=O)C1=C(c2ccc(Br)cc2)C(=O)c2ccccc2C1=O | 5% | 35µM* | 22µM* | 25µM* | 25µM*
CCCc1c(C(=O)N/N=C/c2ccco2)nnn1-c1nonc1N | 1% | . | -14% | 15% | 32%
Cc1cc(C)n2cnnc2n1 | -3% | 18% | -5% | -5% | 36%
COC(=O)CCC(=O)Nc1ccc(N=Nc2ccccc2)cc1 | 6% | 10µM* | ? | 40µM* | 6%
Cn1c(NC(=O)c2ccccc2F)cc(=O)n(C)c1=O | 2% | 56µM* | -9% | -30% | 36%
Cc1cccc(NC(=O)Cc2nc(-c3c[nH]c(C(=O)N4CCCC4)c3)cs2)c1 | 4% | 56µM* | ? | ? | -36%
CCN(CC)CCC(=O)c1ccc(F)cc1 | 0% | 40µM* | -10% | 1% | 50%
SMILES | GLS inh | G9a block | JMJD2A Tudor inh | BAZ2B inh | HP1b binding inh
Cc1ccc(C)c(-n2c3nc(=O)n(C)c(=O)c-3cc3ccccc32)c1 | 0% | 79µM* | -15% | -35% | 36%
COc1ccc(-c2noc(Cn3c(=O)c4ccccc4n(CC(=O)Nc4cccc(OC)c4)c3=O)n2)cc1 | -4% | -1%[59 µM] | 1% | -10% | 33%
CCN1CCOC(=O)C1CC(=O)Nc1cc(Cl)ccc1OC (stereo not given) | 1% | 7.9µM* | -24% | -11% | 2%
CCn1c(SCC(=O)N/N=C/C=C/c2ccco2)nnc1-c1ccc(OC)cc1 | 7% | 35µM* | -12% | ? | 16%
O=C(c1ccc2nc(-c3ccco3)c(-c3ccco3)nc2c1)N1CCN(c2ncccn2)CC1 | -9% | 35µM* | 89µM* | ? | 7%
COc1ccc(Cc2ccccc2C(=O)O)cc1 | 8% | . | -10% | . | 9%[57 µM]
COc1ccc(C(=O)CC(C(=O)O)c2ccc(OC)c(OC)c2)cc1OC (stereo not given) | 1% | . | . | . | .
COc1ccc(NC(=O)Nc2ccc3c(c2)CC(=O)N([C@H](C)CO)C[C@H](C)[C@H](CN(C)Cc2ccc(C(=O)O)cc2)O3)cc1 | 19% | . | -6% | . | 48%
COc1ccc(C2=NN(c3nc(C(=O)O)cs3)C(O)(C(F)(F)F)C2)c(OC)c1 (stereo not given) | -10% | -28% | 1% | 50µM* | 73%
CCOC(=O)c1cc2c(=O)n3ccccc3nc2n(C(C)C)c1=NC(=O)c1ccncc1 | -2% | 56µM* | ? | 0% | -7%
Cc1c(C)n(Cc2ccccc2)c2ccc(C(=O)N3CCN(c4ccccc4F)CC3)cc12 | -4% | ? | ? | ? | 28%
COc1ccc(CN(C)C(=O)Cn2ccsc2=N)cc1OC | -9% | 7% | -14% | 3% | 16%
O=C1c2ccccc2C(=O)N1CCCCNc1ccccc1 | 5% | . | -31% | . | -16%
O=C(CCC1N=C2c3ccccc3N=C(SCC(=O)NCc3ccco3)N2C1=O)NCc1ccco1 (stereo not given) | 128% | -7%[59 µM] | ? | 50µM* | 34%
CCc1cc2c3c(c1)C(C)CC(C)(C)N3C(=O)/C2=C1\SC(=O)NC1=O (stereo not given) | 0% | 25µM* | 50µM* | ? | ?
Cc1c(C(=O)N(C)C2CCCCC2)sc2nc3ccc(N)cc3n12 | . | 25µM* | . | . | .
Cn1ncc(Br)c1C(=O)N1CCCC1 | 19% | . | -1% | 5% | 23%
CCc1ccc(OCC(=O)c2c(O)c3ccccc3oc2=O)cc1 | 15% | 45µM* | -11% | ? | 27%
CC(=O)Nc1ccc(NS(=O)(=O)c2c(C(=O)N3CCC(C)CC3)c(C)n(C)c2C)cc1 | 9% | 15%[59 µM] | -12% | -20% | 28%
COc1cccc(N2CCN(C(=O)c3cc4c(s3)CCCCC4)CC2)c1 | -5% | 11%[2.33 µM] | ? | -16% | 17%
CC(C)(C)C(=O)Nc1ccc(C(=O)Nc2cccc(Oc3ccc(C(=O)O)c(C(=O)O)c3)c2)cc1 | 9% | 45µM* | -33% | -33% | -2%
CCCc1nc2nc(C)c(NS(=O)(=O)c3ccc(C4CCCCC4)cc3)c(=O)n2[nH]1 | 28% | ? | -8% | -2% | 29%
